Results filed as inconclusive are left out. Active and inactive are the calls of the source. Rule for the calls: active = hit-call score of the fitted dose curve at least 0.9, where 1 is the maximum; inconclusive = response in the unintended direction; inactive = score below 0.9.
read-out: Cytochrome P450 2B6 (Homo sapiens) (UniProt P20813); assay: CLD_CYP2B6_48hr: CellzDirect (CLD) Gene Expression Assay for xenobiotic metabolism (CYP2B6) at 48 hours (AID 2283699);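 note: actives raise transcript level above DMSO so potency reflects induction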
Description: CLD_48hr is a cell-based, multiplexed-readout assay that uses hepatocyte, a human liver primary cell, with measurements taken at 48 hours after chemical dosing in a 96-well plate.CLD_CYP2B6_48hr is one of 16 assay component(s) measured or calculated from the CLD_48hr assay. It is designed to make measurements of mRNA induction, a form of inducible reporter, as detected with chemiluminescence signals by Quantitative Nuclease Protection Assay (qNPA) technology.Data from the assay component CLD_CYP2B6_48hr was analyzed at the endpoint, CLD_CYP2B6_48hr, in the positive analysis fitting direction relative to DMSO as the negative control and baseline of activity. Using a type of inducible reporter, gain-of-signal activity can be used to understand changes in the reporter gene as they relate to the gene CYP2B6. Furthermore, this assay endpoint can be referred to as a primary readout. To generalize the intended target to other relatable targets, this assay endpoint is annotated to the cyp intended target family, where subfamily is xenobiotic metabolism.
Human hepatocyte cultures were treated daily for two consecutive days with fresh dosing solutions containing appropriate concentrations of the 320 ToxCast chemicals (chemical identities were blinded to CellzDirect and other ToxCast collaborators), vehicle control (0.2% DMSO), and positive control inducers as summarized in Table 1. Due to the large number of treatment groups and chemicals examined, the ToxCast chemicals were divided into two groups (spanning two independent cultures of hepatocytes from separate donor preparations (Hu778: ToxCast plates 1 and 2; Hu776: ToxCast plates 3 and 4). Each preparation of human hepatocyte cultures was treated with respective vehicle control, medium only control, set of six positive controls/reference chemicals for the five hepatic receptor pathways, and a subset of eight of the ToxCast chemicals (indoxacarb, pyrithiobac-sodium, norflurazon, cyhalofop-butyl, methomyl, thiram, acetochlor, and propiconazole). These replicate data, coupled with internal replicates designed within the blinded ToxCast chemical library, provided additional data to evaluate interindividual differences between hepatocyte preparations and their potential impact on chemical profiles.Cell morphology and integrity were evaluated using phase-contrast microscopy as an indicator of hepatocyte cell health (Tyson & Green, 1987). Cultures for each treatment group (i.e., media, vehicle [0.2% DMSO], positive control inducers [multiple concentrations], and the ToxCast chemicals [multiple concentrations]) were observed and cell morphology was assessed relative to vehicle control cultures at each harvest time point (0, 6, 24, or 48 h). […] Images were evaluated at the conclusion of the study to assess changes in cell integrity and account for the effects of chemical exposure on uncharacteristic changes in concentration-dependent gene expression profiles. The results from these determinations of apparent cytotoxicity were annotated (yes/no) alongside the corresponding qNPA data for reference.At the conclusion of each treatment period, hepatocyte cultures (96-well) were washed with 1 volume of HBSS, lysed by addition of 25 ul ArrayPlate lysis buffer (HTG, Tucson, AZ), and 70 ul/well of Denaturation Oil, denatured by incubation at 95C for 10 min, and frozen at approximately -70C until analysis by nuclease protection assay (qNPA) (Roberts et al., 2007). For qNPA analysis, cell lysates were thawed at 50C for approximately 30 min, qNPA probes were added, and samples were incubated at 95C for 10 min to begin the detection process by denaturing the target RNA, dissociating the duplexes and secondary structure hybridization. At the conclusion of the hybridization period, S1 nuclease reagent was added to each sample to digest all nonprotected nucleotides at 50C for 60-90 min. […]

SMILES	AC50	outcome
N#Cc1c[nH]cc1-c1cccc2c1OC(F)(F)O2	2.54 µM (active)	–
N#CN=C1SCCN1Cc1ccc(Cl)nc1	9.25 µM (active)	–
CC(C)N1C(=O)N(c2ccccc2)CSC1=NC(C)(C)C	4.31 µM (active)	–
CCCC(=NOCC)C1=C(O)CC(CC(C)SCC)CC1=O (stereo not given)	–	inactive
CCOP(=O)(OCC)Oc1nc(Cl)c(Cl)cc1Cl	3.97 µM (active)	–
CCCCOCN(C(=O)CCl)c1c(CC)cccc1CC	2.5 µM (active)	–
CC(C)Oc1cccc(NC(=O)c2ccccc2C(F)(F)F)c1	5.34 µM (active)	–
CCSC(=O)N1CCCCCC1	0.378 µM (active)	–
Clc1nc(Cl)nc(Nc2ccccc2Cl)n1	–	inactive
CNC(=O)Oc1cccc2ccccc12	4.42 µM (active)	–
CCCCC(O)(Cn1cncn1)c1ccc(Cl)cc1Cl (stereo not given)	0.63 µM (active)	–
Nc1c(Cl)c(Cl)nc(C(=O)O)c1Cl	–	inactive
C=CCOC(=O)C(C)(C)OC(=O)c1cc(-n2c(=O)cc(C(F)(F)F)n(C)c2=O)ccc1Cl	0.168 µM (active)	–
CCOC(=O)C(C)OC(=O)c1cc(Oc2ccc(C(F)(F)F)cc2Cl)ccc1[N+](=O)[O-] (stereo not given)	20 µM (active)	–
CC1(C)C(C(=O)OC(C#N)c2cccc(Oc3ccccc3)c2)C1(C)C (stereo not given)	4.06 µM (active)	–
COCC(C)N(C(=O)CCl)c1c(C)csc1C (stereo not given)	5.14 µM (active)	–
O=C(O)c1c(Cl)ccc2cc(Cl)cnc12	–	inactive
Nc1c(Cl)c(F)nc(OCC(=O)O)c1Cl	–	inactive
O=P(O)(O)CCCl	–	inactive
Clc1cccc(C(Cl)(Cl)Cl)n1	1.47 µM (active)	–

SMILES	AC50	outcome
COC(=O)NS(=O)(=O)c1ccc(N)cc1	–	inactive
CC(C)C1(C)N=C(c2ncccc2C(=O)O)NC1=O (stereo not given)	0.000587 µM (active)	–
COC(=O)NC(=S)Nc1ccccc1NC(=S)NC(=O)OC	20 µM (active)	–
Cc1c(COC(=O)[C@@H]2[C@H](/C=C(\Cl)C(F)(F)F)C2(C)C)cccc1-c1ccccc1	3.39 µM (active)	–
COC(=O)N(C(=O)N1CO[C@@]2(C(=O)OC)Cc3cc(Cl)ccc3C2=N1)c1ccc(OC(F)(F)F)cc1	0.505 µM (active)	–
C=C(C)CN(CC)c1c([N+](=O)[O-])cc(C(F)(F)F)cc1[N+](=O)[O-]	–	inactive
CCOc1nc(F)cc2nc(S(=O)(=O)Nc3c(Cl)cccc3Cl)nn12	7.88 µM (active)	–
COc1cc(Cl)c(OC)cc1Cl	0.0752 µM (active)	–
CCNP(=S)(OC)O/C(C)=C/C(=O)OC(C)C (stereo not given)	0.598 µM (active)	–
Cc1nc(N(C)C)nc(OC(=O)N(C)C)c1C	5.26 µM (active)	–
CC(C)=CC1C(C(=O)OCc2coc(Cc3ccccc3)c2)C1(C)C (stereo not given)	20 µM (active)	–
CC1(C)C(C=C(Cl)Cl)C1C(=O)OC(C#N)c1cccc(Oc2ccccc2)c1 (stereo not given)	6.46 µM (active)	–
COP(=S)(OC)SCn1nnc2ccccc2c1=O	4.19 µM (active)	–
COc1cc(OC)nc(NC(=O)NS(=O)(=O)c2ncccc2OCC(F)(F)F)n1	–	inactive
N#Cc1c(Cl)cccc1Cl	1.44 µM (active)	–
CC1(C)CCC(=Cc2ccc(Cl)cc2)C1(O)Cn1cncn1 (stereo not given)	4.01 µM (active)	–
O=c1n(Cl)c(=O)n(Cl)c(=O)n1Cl	–	inactive
CSC(=O)c1c(C(F)F)nc(C(F)(F)F)c(C(=O)SC)c1CC(C)C	0.416 µM (active)	–
CC1(C)CON(Cc2ccccc2Cl)C1=O	3.23 µM (active)	–
CCN(CC)C(=O)C(C)Oc1cccc2ccccc12 (stereo not given)	6.33 µM (active)	–
